The structures appear in SMILES notation. Hit rate of the full screen: of about 420,000 compounds, about 64,000 (15%) were called active. Not shown: some 27% with an inconclusive outcome. The call rests on the fitted dose curve; in most records, active means well fitted inhibition curve with a large enough effect; inconclusive means small, poorly fitted or top-dose-only effect; inactive means flat fitted curve, though single readings scatter. These entries were drawn from the full list. Where a call stands in place of a potency, no number is given.
Potency means the concentration at half of the fitted maximal effect.

This assay can be described thus: qHTS for Inhibitors of human tyrosyl-DNA phosphodiesterase 1 (TDP1): qHTS in cells in absence of CPT. Further: nearly all actives have a fitted effect of over 55% in size. As to conditions: DT40 Tdp1-/- hTDP1 cells, no CPT, ATP luminescence, 48 h; activity change, negative = growth inhibition: at 46.2 µM (top of the series). In short, it runs like this:
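Compound effects on proliferation are scored in DT40 Tdp1-/-;hTDP1 cells in the absence of CPT. ATP levels (CellTiter-Glo luminescence) are recorded after a ≥48 hr, 37 °C incubation.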
(qHTS replaces the single test concentration by a dilution series.)
For `COc1ccc(CNC(=O)CC2Oc3ccc(C)cc3NC2=O)cc1` (stereo not given), the Potency entry is “inactive”.

On to `COc1ccccc1CNc1nccn(-c2ccc(F)cc2)c1=O`, for which the Potency entry was “inactive”.

With `NS(=O)(=O)c1cccc(NC(=O)CN2CCCc3ccccc32)c1`, the Potency result is “inactive”.

Take `COc1cc(N/C=C2\CC(=O)NC(C)=C2C#N)cc(OC)c1OC`: the Potency is 25.9 µM (active).

As for `COc1ccc(C(=O)NCCc2ccc(S(N)(=O)=O)cc2)cc1OC`, the Potency entry was “inactive”.

With `COc1ccccc1-c1n[nH]nc1C1=CC(=O)CC(C)(C)C1`, the Potency result was “inactive”.

Consider `Cc1nc2ccc(S(=O)(=O)NCC(=O)NCCN3CCCCC3C)cc2s1` (stereo not given), for which the Potency result was “inactive”.

Regarding `CCN1CCN(C(=O)CN(C)S(=O)(=O)c2ccc(OC)cc2)CC1`, the Potency entry was “inactive”.

Turning to `COc1ccccc1NC(=O)CSc1nnc(Cc2cccn2C)n1-c1ccc(F)cc1`, the Potency entry is “inactive”.

With `O=C(CC1CCCCC1)NCc1ccccc1`, the Potency result is “inactive”.

As to `O=C1C2N=NN(CC(=O)N3N=C(c4cccc5ccccc45)CC3c3ccccc3)C2C(=O)N1c1ccccc1` (stereo not given), the Potency was 29.1 µM (active).

As for `CC(C)n1ncc2c(C(=O)N3CCN(Cc4cccs4)CC3)cc(C3CC3)nc21`, the Potency was 25.9 µM (active).

As to `COC(=O)CSC1=C(C#N)C(c2ccccc2OC)C(C(=O)OC)C(=O)N1` (stereo not given), the Potency entry was “inactive”.

For `CCc1ccc2oc(-c3ccc(C)c(NC(=O)/C=C/c4ccco4)c3)nc2c1`, the Potency is 18.4 µM (active).

As to `CC1CCCN(C(=O)Cn2c(=O)oc3ccccc32)C1` (stereo not given), the Potency result is “inactive”.

As to `COC(=O)/C=C(\Oc1ccccc1)C1(O)CCCCC1`, the Potency result was “inactive”.

In the case of `Cc1ccc(OCC(=O)Nc2ccc(-c3nc4ncccc4o3)cc2)cc1`, the Potency entry was “inactive”.

Consider `Cc1ccc(S(=O)(=O)N2CCC(N3CCCCCC3)CC2)cc1`, for which the Potency entry is “inactive”.

In the case of `COc1ccc(N/N=C2/CCCCC2=O)cc1`, the Potency result is “inactive”.

As to `COCCNC(=O)c1snc2ccc(Cl)cc12`, the Potency result is “inactive”.

For `O=S(=O)(NCc1ccccc1Cl)c1cnc[nH]1`, the Potency entry was “inactive”.

For `COc1cccc(-n2c(SCC(=O)NC3CCS(=O)(=O)C3)nc3ccccc3c2=O)c1` (stereo not given), the Potency entry is “inactive”.

Regarding `O=C(CNCCC1=CCCCC1)Nc1ccccc1N1CCCCCC1`, the Potency was 23.1 µM (active).

Turning to `CCCc1c(C(=O)O)cnn1-c1ccc(Cl)cc1`, the Potency result is “inactive”.

Turning to `COC(=O)c1ccc2nc(-c3ccccc3)c(Cc3ccc(OC)cc3C)n2c1`, the Potency was 23.1 µM (active).

Take `O=C(Nc1ccc2c(c1)C(=O)OC2)Nc1cccc2ccccc12`: the Potency result was “inactive”.

Consider `CCn1cc(CN2CCC(C(=O)Nc3cccc(-c4cccc(Cl)c4)c3)CC2)c(C)n1`, for which the Potency is 4.61 µM (active).

Turning to `O=C(COC(=O)[C@H](Cc1ccccc1)NC(=O)c1cccs1)Nc1cc(F)ccc1F`, the Potency result is “inactive”.

Consider `O=C(CSCc1c(Cl)cccc1Cl)NN1C(=O)c2ccccc2C1=O`, for which the Potency entry was “inactive”.

Turning to `COc1ccc(NC(=O)C2=C(C)NC(=O)NC2c2ccccc2[N+](=O)[O-])cc1` (stereo not given), the Potency result is “inactive”.

For the origin of these results see PubChem BioAssay AID686978 (National Center for Advancing Translational Sciences (NCATS), 2013).
